This is part of a sample that, as a whole, favours compounds with a hit. Of some 83,000 tested, about 20% had one in any assay.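 Assay: single dose, 48 h. Readout: percent growth (0 = no net growth; negative = cell death). Active: <10.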 Activity calls are given as the source filed them.

From PubChem BioAssay (NCI) come the findings set out here.

In the assay the test system is SF-539 CNS. Kind of assay: NCI-60 one-dose screen, 48 h (100 = growth as untreated, 0 = no growth, -100 = all killed). To be noted: 10 µM.
As for `Cc1ccc(-c2nc3ccc(C(=O)N=Nc4c(O)[nH]c5ccc(Br)cc45)cc3[nH]2)cc1`, the growth is 86.4% (inactive).

`CCCCCc1ccc(S(=O)(=O)Nc2cc(-c3csc(N(C)C(C)=O)n3)ccc2N2CCN(C)CC2)cc1`: the growth is -58.7% (active).

`Cc1ccc(NC(=O)NCn2c(=O)[nH]c3ccccc3c2=O)cc1`: the growth was 58.2% (inactive).

Take `Cc1ccc(C(=O)NCCCNc2nc(Nc3ccc(N4CCN(C)CC4)cc3)nc3ccsc23)cc1`: the growth was -89.9% (active).

As to `CNC(=O)c1cccc(N2CCc3c2ccc(NC(=O)Nc2ccc(N4CCN(C)CC4)c(C(F)(F)F)c2)c3F)c1`, the growth was -100% (active).

`COC1CC(Cn2cc(COc3ccc4ccc(=O)oc4c3)nn2)C(OCc2ccccc2)C(OCc2ccccc2)C1OCc1ccccc1` (configuration not stated): the growth was 102% (inactive).

Regarding `Cc1ccc(NC(=O)c2ccc(-n3c(=O)[nH]c4ccccc4c3=O)cc2)cc1`, the growth is 38% (inactive).

As for `O=C(Cn1cc(CSc2nnc3oc4ccccc4n23)nn1)Nc1ccc(Br)cc1`, the growth is 29.9% (inactive).

With `C=C(C)[C@@H]1CC[C@]2(C)[C@H](CC=C3[C@@H]4CC(C)(C)CC[C@]4(C(=O)N4CCOCC4)CC[C@]32C)[C@@]1(C)CCCN`, the growth was -98.6% (active).

Turning to `CC(=C(c1ccc(OCCN2CCCCC2)cc1)c1ccc(OCCN2CCCCC2)cc1)c1ccccc1`, the growth is -93.3% (active).

On to `CN1CCN(c2ccc(Nc3nc(NCCCNC(=O)c4ccccc4)c4sccc4n3)cc2)CC1`, for which the growth was -89.5% (active).

For the compound `COc1cccc(C(N)=Nc2ccc(OCCCCCCn3cncn3)cc2)c1`, the growth is -31.3% (active).

On to `O=C(CS(=O)(=O)c1oc(-c2ccc(Cl)cc2)nc1S(=O)(=O)c1ccccc1)N1CCCC1`, for which the growth is -78.6% (active).

As for `CC1(C)CC[C@]2(C(=O)N3CCOCC3)CC[C@]3(C)C(=CC[C@@H]4[C@@]5(C)CC[C@H](NCO)C(C)(C)[C@@H]5CC[C@]43C)[C@H]2C1`, the growth was -96.8% (active).

Turning to `CC(=O)NCC1=C(C)C=C2C(=O)[C@](C)(O)C3(CC3)C(C)=C21`, the growth was -71.1% (active).

On to `C#Cc1ccc(S(=O)(=O)Nc2cccc(-c3csc(NC(C)=O)n3)c2)cc1`, for which the growth was 90.3% (inactive).

As to `C=C[C@H]1[C@H](O[C@@H]2OC(CO)[C@@H](O)[C@H](O)C2OC(=O)c2c(O)cc(O)cc2-c2cccc(O)c2)OC=C2C(=O)OCC[C@H]21` (some centres not stated), the growth is 104% (inactive).

For `O=C(c1ccc(-n2c(=O)[nH]c3ccccc3c2=O)cc1)N1CCOCC1`, the growth is 93.8% (inactive).

As to `CCN(CC)CCOc1ccc(C(=C(C)c2ccccc2)c2ccc(OCCN(CC)CC)cc2)cc1`, the growth was -98.1% (active).

As for `CNC(=O)c1cc(-c2ccc(NC(=O)Nc3ccc(C)cc3)cc2)nc2cccnc12`, the growth is 99% (inactive).

For `O=C(Cn1cc(CSc2nnc3oc4ccccc4n23)nn1)Nc1cccc(Cl)c1`, the growth is 70.6% (inactive).

On to `CC1(C)CC[C@]2(C(=O)NCCCNCCCCNCCCN)CC[C@]3(C)C(=CC[C@@H]4[C@@]5(C)Cc6c([nH]c7ccccc67)C(C)(C)[C@@H]5CC[C@]43C)[C@H]2C1`, for which the growth is 90.7% (inactive).

`CCC(C)S(=O)(=O)c1oc(-c2ccc(C)cc2)nc1S(=O)(=O)c1ccccc1` (configuration not stated): the growth was -100% (active).

As to `CC(=O)Nc1nc(-c2ccc(N3CCN(C)CC3)c(NS(=O)(=O)c3cccc4c(N(C)C)cccc34)c2)cs1`, the growth was 16% (inactive).

Take `N[C@@H](CSSC[C@H](N)C(=O)Nc1ccc(OCC2CCCC2)cc1)C(=O)Nc1ccc(OCC2CCCC2)cc1`: the growth was -99.7% (active).

As to `O=C(Nc1ccncc1)c1ccc(-n2c(=O)[nH]c3ccccc3c2=O)cc1`, the growth is 98.8% (inactive).

Take `CN1CCN(c2ccc(Nc3nc(NCCCNC(=O)c4ccc(F)cc4)c4sccc4n3)cc2)CC1`: the growth is -90% (active).

With `CC1(C)CC[C@]2(C(=O)O)CC[C@]3(C)C(=CC[C@@H]4[C@@]5(C)C/C(=C/c6ccncc6)[C@H](O)C(C)(C)[C@@H]5CC[C@]43C)[C@@H]2C1`, the growth was 27.8% (inactive).

On to `Cc1cc2c(c(O)c1Br)-c1ncoc1C(=O)[C@]1(C)CC[C@H](C(C)C)[C@H]21`, for which the growth is 14.3% (inactive).

Regarding `Cc1ccc(/C=C(\C#N)n2nnc3c(F)cccc32)cc1`, the growth is -27.9% (active).

As for `Cc1cc(C)nc(SCC(=O)Nc2ccc(S(N)(=O)=O)cc2)n1`, the growth is 94.8% (inactive).

For the compound `COc1ccc(-c2nc(S(=O)(=O)c3ccc(C)cc3)c(S(=O)(=O)CC(=O)N(C)Cc3ccccc3)o2)cc1`, the growth is 36.8% (inactive).
